Compound activity: PubChem BioAssay, several laboratories
Sampled rows, rich in hits. Any-hit rate of the full collection: about 4.6%.
HSF1 activator – HSF-1 activators, primary screen, NIH3T3-HGL cells, MG132 stress, luminescence, single point. AID 504408, 2011. activation, % at 9 µM. NIH3T3-HGL HSF-1 luciferase reporter, 8 h; 100% = twice DMSO control signal. actives 1.7% (n = 300,000);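 active = mean replicate activation of at least 50% with a set share of replicates each reaching 50%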;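 also: 0% = median of the neutral control wells and 100% = twice that signal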
AHR activator – AHR activators, primary screen, cell-based, luminescence, luciferase reporter, human | actives 2.5% (n = 320,000) | Aryl hydrocarbon receptor (Homo sapiens), P35869 | activation, % at 5 µM | AID 2796, 2010 | AHR-responsive luciferase reporter cells; in the data active = activation above about 47%;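 also: 0% = vehicle wells and 100% = reference agonist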
GAA850 FXN act – FXN promoter activators, primary screen, cell-based, luciferase luminescence, HEK293 lucGAA850; HEK293 lucGAA850 FXN promoter luciferase reporter, 24 h; percent of 10 µM SAHA response; activation, % at 6 µM; actives 0.56% (n = 360,000); AID 540364, 2011;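 active = activation above the average of all compounds screened plus 3 SD, cutoff fixed separately per campaign, cut at about 7.5% in these data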;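 also: 0% = DMSO wells and 100% = 10 µM SAHA wells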
HSF1 inhib – HSF1 inhibitors in luciferase reporter cells, primary screen, cell-based, NIH3T3, luminescence | NIH3T3-HGL HSE-luciferase, MG132-induced, luminescence 8 h; stronger effect = lower value | activity change, negative = inhibition, % at 7.5 µM (by protocol) | actives 0.77% (n = 300,000);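 active = more than half of replicate wells show activity change below -50%, luminescence cut by over half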;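 also: luciferase reports HSF-1 transcriptional activity via heat shock element; 0% = median of DMSO wells and -100% = zero luminescence signal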
AHR act cf – AHR activators, confirmation, cell-based, luminescence, luciferase reporter, human; shares compounds with AHR activator; activation, % at 9 µM; human cells, AHR-responsive luciferase reporter; actives 87% (n = 2,300); in the data active = activation above about 49%;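 also: HepG2 hepatoma cells carrying a DRE-driven firefly luciferase reporter; 0% = vehicle wells and 100% = reference agonist wells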
PXR act counter – human PXR activators, counter-screen for AHR activator project, cell-based, luciferase luminescence | shares compounds with AHR activator | cell-based PXR reporter | activation, % at 11.6 µM | actives 88% (n = 2,300) | AID 434939, 2010; in the data active = activation above about 11%;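 also: human hepatoma DPX-2 cells expressing full-length human PXR; 0% = DMSO and 100% = reference agonist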
Target sequence (O75469 whole entry, looked up): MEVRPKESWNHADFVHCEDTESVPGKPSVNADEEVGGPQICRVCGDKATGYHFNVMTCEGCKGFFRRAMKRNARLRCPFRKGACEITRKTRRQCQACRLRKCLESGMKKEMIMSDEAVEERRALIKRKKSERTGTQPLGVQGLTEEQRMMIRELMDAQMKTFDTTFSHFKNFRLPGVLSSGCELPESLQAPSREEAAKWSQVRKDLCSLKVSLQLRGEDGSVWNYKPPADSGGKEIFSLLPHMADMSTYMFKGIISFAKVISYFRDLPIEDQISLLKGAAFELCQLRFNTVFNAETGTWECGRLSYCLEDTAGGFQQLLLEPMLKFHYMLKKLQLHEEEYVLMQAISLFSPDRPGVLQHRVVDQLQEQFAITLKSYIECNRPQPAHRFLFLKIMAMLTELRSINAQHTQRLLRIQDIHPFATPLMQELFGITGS
* hit, by the source's call.

For O=C(C[C@@H]1C/C=C\C[C@H](NC(=O)OCC2c3ccccc3-c3ccccc32)C(=O)OC[C@@H]2CCCN2C1=O)N[C@H](CO)Cc1ccccc1 the results were AHR activator 0.4 and GAA850 FXN act -2.3.
For CCOC(=O)Cc1csc(NC(=O)NC2(C(F)(F)F)Oc3ccccc3O2)n1 the results were HSF1 activator 38.4, AHR activator 1.4, GAA850 FXN act 2.7 and HSF1 inhib 9.6.
CC(=O)NC(=S)Nc1cccc2ccc(C)nc12 was read as HSF1 activator -2.3, AHR activator 13.2, GAA850 FXN act 1.1 and HSF1 inhib 0.3.
Screening CC12C=CC(=O)C=C1CCC1C2CCC2(C)C(C(=O)CO)CCC12 (stereo unspecified) returned GAA850 FXN act 4.6.
For Cc1nn(-c2ccccc2)c2c1C(c1ccncc1)C(C#N)=C(N)O2 (stereo unspecified) the results were HSF1 activator 25.6, AHR activator 16.6, GAA850 FXN act -2.5 and HSF1 inhib 1.5.
CCCS(=O)(=O)Nc1cccc(-c2nc3cccnc3s2)c1 was read as HSF1 activator 1.5, AHR activator 91.3*, GAA850 FXN act 6.0, HSF1 inhib -6.1, AHR act cf 99.1* and PXR act counter 39.5*.
O=C(Nc1ccc(F)cc1)c1ccc2nsnc2c1 was read as HSF1 activator 2.0, AHR activator 96.1*, GAA850 FXN act 4.6, HSF1 inhib 8.7, AHR act cf 123.9* and PXR act counter 25.7*.
For CCC(C)C(=O)Nc1nc(C)c(-c2csc(Nc3cc(OC)ccc3OC)n2)s1 (stereo unspecified) the results were HSF1 activator -20.4, AHR activator 82.7*, GAA850 FXN act -0.7, HSF1 inhib -12.3, AHR act cf 61.1* and PXR act counter 52.5*.
`COc1ccccc1NC(=S)N(Cc1ccco1)Cc1cc2ccc(C)c(C)c2[nH]c1=O` gave HSF1 activator 27.4, AHR activator 38.2, GAA850 FXN act 1.2 and HSF1 inhib 13.7.
O=C(CNC(=O)c1cccs1)OCC(=O)c1ccc([N+](=O)[O-])cc1 was read as HSF1 activator -9.7, AHR activator -0.2, GAA850 FXN act -1.3 and HSF1 inhib -1.1.
For Brc1ccc(-c2nc(-c3ccccc3)no2)o1 the results were HSF1 activator 36.5, AHR activator 124.0*, GAA850 FXN act 3.8, HSF1 inhib 21.1, AHR act cf 147.9* and PXR act counter 19.1*.
Screening O=C(COc1ccc(Br)cc1)NCCNC(=O)c1ccncc1 returned HSF1 activator -2.9, AHR activator 3.8, GAA850 FXN act -1.9 and HSF1 inhib 2.8.
For CCCCCC(=O)Nc1nc(C)c(-c2csc(Nc3ccccc3OC)n2)s1 the results were HSF1 activator 9.9, AHR activator 84.9*, GAA850 FXN act 0.2, HSF1 inhib -1.1, AHR act cf 96.4* and PXR act counter 50.5*.
Screening O=[N+]([O-])c1cccc(-c2nnc(-c3ccc4c(c3)OCO4)o2)c1 returned HSF1 activator -6.5, AHR activator 0.3, GAA850 FXN act 5.5 and HSF1 inhib 5.8.
Screening CC1(C(=O)N2CCN(C(=O)c3ccco3)CC2)CCN1Cc1ccccc1OC(F)F (stereo unspecified) returned GAA850 FXN act 1.8.
Screening CCN=C(Nc1ccc(Cl)cc1)c1cccnc1 returned HSF1 activator -7.4, AHR activator 104.4*, GAA850 FXN act 1.9, HSF1 inhib -2.7, AHR act cf 80.7* and PXR act counter 34.8*.
For O=C(CSc1ccc(-c2ccccn2)nn1)c1ccc([N+](=O)[O-])cc1 the results were HSF1 activator 4.2, AHR activator 2.1, GAA850 FXN act 2.6 and HSF1 inhib -0.5.
`O=c1[nH]c(CN2CCc3ccccc3C2)nc2ccccc12` gave HSF1 activator 24.2, AHR activator 85.5*, GAA850 FXN act 3.1, HSF1 inhib 18.1, AHR act cf 100.2* and PXR act counter 67.0*.
Cc1cc(C(=O)CCl)c(C)n1-c1ccon1 was read as HSF1 activator 26.9, GAA850 FXN act -0.6 and HSF1 inhib 33.0.
For NS(=O)(=O)c1cc(Br)c2c(c1)S(=O)(=O)NCN2 the results were GAA850 FXN act -1.1.
